Measured values published in PubChem BioAssay.
Entries with a potency or affinity are not part of this list. Inconclusive results are not listed. Calls of active or inactive are those of the source.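 The calls were made as follows, unless noted: active = fitted dose curve reaches 40% lysis signal rise at or below the highest valid concentration tested for that sample; inconclusive = flat fit between 30% and 70%, or poor curve fit; inactive = signal falls, stays flat within 30%, or no crossing.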

How the values were obtained:
[1] = fungal growth arrest, C. neoformans – Alamar Blue, cherry-picks, dose response (AID 686998;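 active = falling signal with fitted half-maximal potency no higher than twice the top valid tested dose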)
[2] = C. neoformans lysis by adenylate kinase leakage – AK release luminescence, cherry-picks, dose response (AID 687000);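 also: luminescent detection of adenylate kinase leaking from lysed yeast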
[3] = viability loss in HepG2 hepatoma cells – cell-based, cherry-picks, set 2, cytotoxicity control, dose response (AID 687002;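 active = a dose-response fit showing signal loss, with half-maximal concentration no higher than twice the top tested dose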)
[4] = viability loss in HeLa cells – cell-based, ATP luminescence, cherry-pick samples, cytotoxicity control, dose response (AID 687004;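 active = a fitted half-maximal concentration no higher than twice the top valid tested dose, with signal falling as cells die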)

Measured: outcome

COc1cccc(S(=O)(=O)Nc2ccc3c(c2)[C@H]2C[C@H](CC(=O)NCc4cccc(F)c4)O[C@@H](CO)[C@H]2O3)c1
inactive: [1] | [2] | [3] | [4]

O=C(Nc1ccc(F)cc1)N1C[C@H]2[C@@H](c3ccccc31)[C@@H](CO)N2Cc1cocn1
inactive: [1] | [2] | [3] | [4]

C[C@@H]1CCCCO[C@@H](CN(C)Cc2ccncc2)[C@@H](C)CN([C@@H](C)CO)C(=O)c2cc(NC(=O)c3ccncc3)ccc2O1
inactive: [1] | [2] | [3] | [4]

CC(C)NC(=O)NCC[C@@H]1CC[C@@H](NC(=O)CN(C)C)[C@@H](CO)O1
inactive: [1] | [2] | [3] | [4]

CCCNC(=O)N(C)C[C@@H]1Oc2ncc(C#CCc3ccccc3)cc2C(=O)N([C@@H](C)CO)C[C@@H]1C
inactive: [1] | [2] | [3] | [4]

C[C@H](O)C#Cc1cnc2c(c1)C(=O)N([C@@H](C)CO)C[C@@H](C)[C@@H](CN(C)C(=O)Cc1ccncc1)O2
inactive: [1] | [2] | [3] | [4]

C[C@H]1CCCCO[C@H](CN(C)S(=O)(=O)c2ccc(Cl)cc2)[C@@H](C)CN([C@@H](C)CO)C(=O)c2cc(NS(=O)(=O)c3cccs3)ccc2O1
inactive: [1] | [2] | [3] | [4]

C[C@@H]1CCCCO[C@@H](CN(C)CC2CCCCC2)[C@@H](C)CN([C@@H](C)CO)C(=O)c2cc(NS(=O)(=O)c3ccccc3)ccc2O1
inactive: [1] | [2] | [3] | [4]

O=C(NC1CCCC1)N1CCCCN2[C@H](CO)[C@H](c3ccc(-c4cncnc4)cc3)[C@@H]2C1
inactive: [1] | [2] | [3] | [4]

COCC(=O)N1C[C@H](C)[C@@H](OC)CN(C)C(=O)c2ccc(NS(C)(=O)=O)cc2OC[C@@H]1C
inactive: [1] | [2] | [3] | [4]

C[C@H](CO)N1C[C@H](C)[C@@H](CN(C)S(C)(=O)=O)Oc2cc(C#Cc3ccccc3)ccc2S1(=O)=O
inactive: [1] | [2] | [3] | [4]

C[C@H]1CN([C@@H](C)CO)C(=O)Cc2cc(NC(=O)C3CC3)ccc2O[C@H]1CN(C)Cc1ccc(-c2ccccc2)cc1
inactive: [1] | [2] | [3] | [4]

O=C(C[C@H]1CC[C@H]2[C@@H](COC[C@@H](O)CN2C(=O)c2ccc(F)cc2)O1)N1CCOCC1
inactive: [1] | [2] | [3] | [4]

C/C=C/c1ccc([C@@H]2[C@@H](CNC(=O)c3ccccc3)N(C(C)=O)[C@H]2CO)cc1
inactive: [1] | [2] | [3] | [4]

COc1ccc(NC(=O)N(C)C[C@H]2OCc3ccccc3-c3c(n(C)c4ccccc34)C(=O)N([C@H](C)CO)C[C@@H]2C)cc1
inactive: [1] | [2] | [3] | [4]

C[C@@H]1CN([C@@H](C)CO)C(=O)c2cc(-c3ccc(C#N)cc3)cnc2O[C@@H]1CN(C)C(=O)Nc1ccc(F)cc1
inactive: [1] | [2] | [3] | [4]

C[C@H]1CN([C@@H](C)CO)C(=O)c2cccc(N(C)C)c2O[C@@H]1CN(C)C(=O)Nc1cccc2ccccc12
inactive: [1] | [2] | [3] | [4]

C[C@@H]1CN([C@H](C)CO)C(=O)c2cc(N(C)C)ccc2O[C@@H]1CN(C)C(=O)Nc1ccc(C(F)(F)F)cc1
inactive: [1] | [2] | [3] | [4]

C[C@@H]1CN([C@H](C)CO)C(=O)Cc2cc(NC(=O)Nc3cccc4ccccc34)ccc2O[C@@H]1CN(C)Cc1ccc(C(=O)O)cc1
inactive: [1] | [2] | [3] | [4]
